These results are taken from PubChem BioAssay.

Assay [1] concerns Aerobactin synthetase IucA (Klebsiella pneumoniae). The experiment in a line: IucA aerobactin synthetase inhibitors, biochemical, Tocris library, absorbance (AID 1345561; call rule not given here;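 further: 100% = enzyme without compound and 0% = no enzyme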). The conditions noted are these: purified IucA enzyme assay, absorbance (OD) read-out; stronger effect = lower value;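 tested at 8 µM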.
Assay [2] is described as follows: sensitizers of A549 cells to miR-34 induction, primary screen, imaging, A549 dox-inducible miR-34, nuclei and caspase counts (AID 1347080;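 active means compounds whose cell count with miR-34 switched on is under 0.7 times the count with it off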). The conditions noted are these: A549 miR-34 inducible, Hoechst nuclei count, 48 h.
The nature of assay [3]: survival rescue of mitochondrial mutant cells in low glucose, primary screen, MELAS cybrids, Rieske KO mouse fibroblasts, CellTiter-Glo (AID 1508586;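 active means mean z-score across replicates of 1.96 or higher in either the MELAS or the Rieske mutant cell line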;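 further: z relative to plate mean and SD of compound and empty wells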). In general terms: ATP-based viability assays read luminescence as a measure of living cells.
The nature of assay [4]: ovarian cancer cell viability with rucaparib, profiling panel, oncology-focused library, rucaparib conditional (AID 1508598). To be noted: patient-derived ovarian cancer cells, CellTiter-Glo viability, 144 h, stronger effect = lower value.
Assay [5] in a line: viability rescue of complex I mutant cybrids, primary screen, cell-based, galactose medium, ATP luminescence (AID 1645843;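 active means z-score of at least 1.8 in each of two replicates, scored against plate mean and spread of sample wells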;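 further: positive z means more ATP and so rescue of galactose-driven cybrid death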). The conditions noted are these: complex I mutant cybrid cells, 72 h, stronger effect = higher value.
Assay [6] in a line: phospholipid biosynthesis inhibitors in animal cells, primary screen, cell-based, LOPAC library, screen 4 (AID 1347384; call rule not given here). To be noted: phospholipid biosynthesis inhibition screen, at 10 µM.
The mark [7] stands for this setting: stronger effect = lower value, cell number ratio, induced over uninduced.
[8] abbreviates: measured here: relative caspase fold change +Dox/-Dox.
[9] abbreviates: measured here: total cells with miR-34 induction, stronger effect = lower value.
Where [10] appears, read: measured here: total cells without miR-34 induction.

Each structure is given as a SMILES string. Several values for one entry are separate records, joined by “and”; a condition that tells them apart may be missing. Equal values may be shown once. Activity calls are given as the source filed them.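 How the source made its calls, unless noted: active means normalized viability below 100% at a tested concentration; inactive means the rest.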

A word on the remaining activity: it is the signal under treatment as a percentage of the control signal. By viability is commonly meant a read-out of living cells in per cent, often relative to untreated cells. `Cc1ccc(-c2csc(NC(=O)c3ccccc3)n2)c(C)c1`: the remaining activity in assay [1] was 101% (inactive). Also, the fold change in assay [2] (setting [7]) is 0.855 (inactive) and 0.98 (inactive); in assay [2] (setting [8]), 0.603 and 0.953. Further, the cell count was 6970 and 3650 in assay [2] (setting [9]); 8160 and 3730 in assay [2] (setting [10]). Moreover, the z-score is -0.247 (inactive) in assay [3] (MELAS cybrid survival, CellTiter-Glo 48 h, stronger effect = higher value); 0.265 in assay [3] (Rieske KO mouse fibroblast survival, CellTiter-Glo 72 h); -0.675 (inactive) in assay [5]. Also, the viability in assay [4] (at 0.000305 µM, OCI-C5x cells, with rucaparib 10 µM, 100% = cells with rucaparib alone) is 125% (inactive); in assay [4] (at 0.000305 µM, OCI-C5x cells, without rucaparib), 121% (inactive); in assay [4] (at 0.000305 µM, OCI-P5x cells, with rucaparib 20 µM, 100% = cells with rucaparib alone) it was 102% (inactive); in assay [4] (at 0.000305 µM, OCI-P5x cells, without rucaparib) it was 106% (inactive); in assay [4] (at 0.00122 µM, OCI-C5x cells, with rucaparib 10 µM, 100% = cells with rucaparib alone), 119% (inactive); in assay [4] (at 0.00122 µM, OCI-C5x cells, without rucaparib) it was 117% (inactive). The viability was 99.9% (active) in assay [4] (at 0.00122 µM, OCI-P5x cells, with rucaparib 20 µM, 100% = cells with rucaparib alone); 101% (inactive) in assay [4] (at 0.00122 µM, OCI-P5x cells, without rucaparib); 132% (inactive) in assay [4] (at 0.00488 µM, OCI-C5x cells, with rucaparib 10 µM, 100% = cells with rucaparib alone); 125% (inactive) in assay [4] (at 0.00488 µM, OCI-C5x cells, without rucaparib); 98.6% (active) in assay [4] (at 0.00488 µM, OCI-P5x cells, with rucaparib 20 µM, 100% = cells with rucaparib alone); 105% (inactive) in assay [4] (at 0.00488 µM, OCI-P5x cells, without rucaparib). The viability in assay [4] (at 0.0195 µM, OCI-C5x cells, with rucaparib 10 µM, 100% = cells with rucaparib alone) was 115% (inactive); in assay [4] (at 0.0195 µM, OCI-C5x cells, without rucaparib), 113% (inactive); in assay [4] (at 0.0195 µM, OCI-P5x cells, with rucaparib 20 µM, 100% = cells with rucaparib alone) it was 102% (inactive); in assay [4] (at 0.0195 µM, OCI-P5x cells, without rucaparib) it was 98.4% (active); in assay [4] (at 0.0781 µM, OCI-C5x cells, with rucaparib 10 µM, 100% = cells with rucaparib alone), 125% (inactive); in assay [4] (at 0.0781 µM, OCI-C5x cells, without rucaparib), 117% (inactive). Further, the viability in assay [4] (at 0.0781 µM, OCI-P5x cells, with rucaparib 20 µM, 100% = cells with rucaparib alone) was 103% (inactive); in assay [4] (at 0.0781 µM, OCI-P5x cells, without rucaparib), 103% (inactive); in assay [4] (at 0.313 µM, OCI-C5x cells, with rucaparib 10 µM, 100% = cells with rucaparib alone) it was 123% (inactive); in assay [4] (at 0.313 µM, OCI-C5x cells, without rucaparib), 116% (inactive); in assay [4] (at 0.313 µM, OCI-P5x cells, with rucaparib 20 µM, 100% = cells with rucaparib alone) it was 100% (inactive); in assay [4] (at 0.313 µM, OCI-P5x cells, without rucaparib), 99.4% (active). Besides, the viability was 131% (inactive) in assay [4] (at 1.25 µM, OCI-C5x cells, with rucaparib 10 µM, 100% = cells with rucaparib alone); 112% (inactive) in assay [4] (at 1.25 µM, OCI-C5x cells, without rucaparib); 98.2% (active) in assay [4] (at 1.25 µM, OCI-P5x cells, with rucaparib 20 µM, 100% = cells with rucaparib alone); 103% (inactive) in assay [4] (at 1.25 µM, OCI-P5x cells, without rucaparib); 155% (inactive) in assay [4] (at 5 µM, OCI-C5x cells, with rucaparib 10 µM, 100% = cells with rucaparib alone); 115% (inactive) in assay [4] (at 5 µM, OCI-C5x cells, without rucaparib). For the same compound, the viability was 91.8% (active) in assay [4] (at 5 µM, OCI-P5x cells, with rucaparib 20 µM, 100% = cells with rucaparib alone) and 100% (inactive) in assay [4] (at 5 µM, OCI-P5x cells, without rucaparib).
For the compound `NS(=O)(=O)c1cccc2c1c([N+](=O)[O-])cc1[nH]c(=O)c(=O)[nH]c12`, the remaining activity in assay [1] is 96.2% (inactive). The fold change in assay [2] (setting [7]) is 0.919 (inactive); in assay [2] (setting [8]), 0.625. The cell count in assay [2] (setting [9]) is 8900; in assay [2] (setting [10]), 9680. For the same compound, the compound was classed as inactive in assay [6]. Moreover, the z-score in assay [5] was -0.025 (inactive).
